This is an account of results in PubChem BioAssay AID624171 (National Center for Advancing Translational Sciences (NCATS), 2012).

Screen size: about 410,000 compounds; about 1,200 (0.29%) were called active. Another 2% or so got no clear call; they are omitted. What follows is part of a selection rich in actives, with near analogues and random picks from the rest. Values without a mark were called inactive. Calls follow the shape of the dose curve; as a rule, active = well fitted activation curve with a large enough effect; inconclusive = small, poorly fitted or top-dose-only effect; inactive = flat fitted curve, though single readings scatter.
Potency is read from the fitted curve at half-maximal effect.

This test in a line: qHTS of Nrf2 Activators. Also: nearly all actives have a fitted effect of over 65% in size. As to activation: % of control where 0% means no effect. The following applies: AREc32 ARE-luciferase reporter (MCF7-derived line), luminescence, 24 h; series mostly up to 46.1 µM; activation: at the top concentration. Put shortly: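 Luminescent ARE reporter assay in AREc32_Fluc cells: overnight plating at 37 deg C, 24 hr compound incubation, Steady-Glo added, 30 min RT before reading.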
On the technique in general: In qHTS, concentration-response curves come from the screen itself.
As to `FC(F)(F)c1cc(Nc2nc3ccccc3c3nncn23)ccc1Cl`, the “activation” value was -0.119%. The same measure, in the same setting: for `Cc1ccc(-c2noc(-c3nnn(-c4cccc(C(F)(F)F)c4)c3N)n2)cc1` the value was -0.844%; for `COc1ccccc1CNC(=O)CCCCn1c(=O)c2ccccc2n(CC(=O)Nc2cc(Cl)ccc2C)c1=O`, -0.0006%. As for `Cc1ccccc1C(=O)OC1OC(=O)C(Cl)=C1Nc1ccccc1` (stereo unspecified), the Potency was 15.8 µM (active). For `Cc1ccc(C)c(N2CCN(C(c3ccccc3)c3nnc(-c4ccccc4)o3)CC2)c1` (stereo unspecified), the “activation” value is 3.85%. With `Cn1c(=O)c2c(n3c4ccccc4nc13)NC(=O)CC2c1cccc(Cl)c1` (stereo unspecified), the “activation” value is 1.12%. `O=C(N/N=C/c1cccc([N+](=O)[O-])c1)c1ccncc1`: the Potency was 12.6 µM (active). With `O=C(COC(=O)/C=C/c1ccc2c(c1)OCO2)NC1CCS(=O)(=O)C1` (stereo unspecified), the “activation” value was 5.37%. Still for that read-out and setting: for `CCOC(=O)c1ccc(N2C(=O)c3[nH]nc(-c4ccccc4)c3C2c2ccc(C(C)C)cc2)cc1` (stereo unspecified) the value was -0.391%; for `O/N=C(\c1ccc2c(c1)OCCO2)C1CCCCC1`, -0.368%; for `Cc1ccc(-c2ccnc3nc(Sc4ncc(C(F)(F)F)cc4Cl)nn23)cc1`, 3.01%.

Consider `Cc1ccc2c(N)c(C(=O)c3ccccc3)sc2n1`, for which the Potency is 8.91 µM (active). Take `Cc1cc2nc(-c3ccc(NC(=O)c4cc5ccccc5o4)cc3)oc2cc1C`: the “activation” value was -0.225%. Still for that read-out and setting: in the case of `Cc1ccc(NC(=O)Cn2nnc3sc4c(c3c2=O)CCC(C)C4)cc1` (stereo unspecified) it was -0.46%; in that of `CCSc1ncc(Cl)c(C(=O)Nc2c(C(=O)c3ccccc3)oc3ccccc23)n1`, 1.26%.

Turning to `O=C(/C=C/c1cccc([N+](=O)[O-])c1)OCC(=O)N1CCOCC1`, the “activation” value is 14.8%. Still for that read-out and setting: in the case of `O=C(Nc1cccc2cccnc12)c1cccc2c(Br)cccc12` it was -0.813%. `COc1cccc(C(=O)NCC(=O)OCc2cc(=O)n3ccsc3n2)c1`: the “activation” value is 0.717%.

As for `CCOC(=O)c1c(C)oc2nc(C)nc(Nc3ccc(CC)cc3)c12`, the “activation” value is 0.634%.

Consider `COc1cccc(N=C2SC(C(=O)Nc3cccc(Cl)c3)CC(=O)N2C)c1` (stereo unspecified), for which the “activation” value was 4.5%. For `Cc1ccc(CNC(=O)CSc2c3c(nc4cc(Cl)ccc24)CCCC3)cc1`, the “activation” value is 26.8%.

For `CCOc1ccccc1C(=O)NC1(C(F)(F)F)C(=O)Nc2c1c(=O)[nH]c(=O)n2-c1ccc(F)cc1` (stereo unspecified), the “activation” value was -0.547%. Turning to `Cc1cccc(OCC(=O)N(Cc2ccc(C(C)C)cc2)Cc2ccco2)c1C`, the “activation” value is 1.44%. On the same count and under the same terms, in the case of `CC(=O)c1nn(-c2ccc(OC(F)(F)F)cc2)nc1Nc1ccccc1` it was 1.31%; in that of `COC(=O)c1ccc2nc(-c3ccc(F)cc3)c(Cc3ccc(C)cc3)n2c1`, 16.6%.

Consider `Cc1cccc(NC(=O)CSc2nnc(CNC(=O)c3cccc(C)c3)n2-c2ccccc2)c1`, for which the “activation” value was -0.11%.

As to `COc1ccc(N2C(=O)C3C(C2=O)C(C(=O)c2ccccc2)N2CCCC32)cc1` (stereo unspecified), the Potency is 12.6 µM (active).

`Cc1ccnc(NC(=O)c2ccco2)n1`: the Potency is 12.6 µM (active).

In the case of `COc1ccc(N2C(=O)CC(N3CCC(C(N)=O)CC3)C2=O)cc1` (stereo unspecified), the “activation” value was 2.6%.

Consider `CCCN1CCc2nc(N3CCN(C)CC3)ncc2C1`, for which the “activation” value is -0.347%. For the molecule `O=C(COC(=O)/C=C/c1nc2ccccc2s1)Nc1ccccc1Oc1ccccc1`, the “activation” value was 13.2%. In the case of `Cc1cc(C)cc(NC(=O)COC(=O)c2cc(C)oc2C)c1`, the “activation” value is 0.443%. The same measure, in the same setting: in the case of `CC(C)c1ccc(NC(=O)C2CCN(c3nc(-c4ccc(C(C)C)cc4)no3)CC2)cc1` it was -5.01%; in that of `COc1cccc(C(=O)N(Cc2cccc(Cl)c2)Cc2ccco2)c1`, 8.54%; in that of `O=C(c1ccncc1)N1CCN(S(=O)(=O)c2cccc([N+](=O)[O-])c2)CC1`, 2.53%. In the case of `CCOC(=O)c1c(C)[nH]c(C)c1S(=O)(=O)N1CCC(C(=O)Nc2ccc(C)c(Cl)c2)CC1`, the “activation” value is -0.0095%. For `O=C1/C(=C/c2cccs2)CCc2ccccc21`, the Potency was 11.2 µM (active). The same measure, in the same setting: for `Cc1csc(NC(=O)Nc2ccccc2[N+](=O)[O-])n1` the value was 4.47 µM (active). Regarding `O=C(CSc1n[nH]c(=O)n1-c1ccccc1)Nc1ccccc1C(F)(F)F`, the “activation” value was 0.332%. The same measure, in the same setting: for `COc1cc2c(cc1NC(=O)COC(=O)/C=C/c1ccccc1)oc1ccccc12` the value was 4.04%; for `O=S(=O)(c1ccc(Cl)cc1)c1nnn2c1nc(NC1CCCC1)c1sccc12`, -0.774%; for `CC(C)(C)c1ccc(C(=O)N2CCC(c3nc(-c4ccc(S(=O)(=O)N5CCCC5)cc4)no3)CC2)cc1`, -0.309%. The same measure, in the same setting: in the case of `CCN1CCN(c2cc(C)c3cc(NC(=O)c4cc(Cl)ccc4OC)ccc3n2)CC1` it was 0.689%.

Consider `Cc1cc(C(=O)N/N=C\C(Br)=C\c2ccccc2)c(C)o1`, for which the Potency is 20 µM (active). Take `COc1cccc(CNC(=O)CSc2c3c(nc4cc(Cl)ccc24)CCCC3)c1`: the “activation” value is 19.1%. On the same count and under the same terms, for `O=C1CSC2(C(=O)N(Cc3ccccc3)c3ccccc32)N1c1cccc(F)c1` (stereo unspecified) the value was 1.27%. The same measure, in the same setting: for `Fc1ccc(CSc2nc(NCc3ccccc3)c3ccccc3n2)cc1` the value was 6.47%. `COc1cc(CCN=Cc2ccccc2O)c([N+](=O)[O-])cc1OC`: the “activation” value was 0.105%. On the same count and under the same terms, in the case of `COc1ccc(-c2nc3c4ccccc4n(CC(=O)Nc4ccc(C(C)=O)cc4)c(=O)n3n2)cc1` it was -0.364%. The same measure, in the same setting: for `Cc1ccc2[nH]c3c(=O)n(CC(=O)NC(C)C)ncc3c2c1` the value was -0.0426%. As for `Cc1ccc(NC(=O)c2oc3ccccc3c2C)c([N+](=O)[O-])c1`, the “activation” value was 2.17%. The same measure, in the same setting: for `CC(C)c1cc(NCc2ccccn2)n2c(nc3ccccc32)c1C#N` the value was -0.266%; for `S=c1[nH]nc(CSCc2ccc(Cl)cc2Cl)n1-c1ccccc1`, 1.92%; for `Cc1ccc(-c2nnc(SCC(=O)NCc3ccccc3)nc2-c2ccc(C)cc2)cc1`, 5.5%. For `O=C(Nc1ccc2ccccc2c1[N+](=O)[O-])c1ccccc1`, the Potency is 14.1 µM (active). In the case of `Cc1nc(-c2ccccc2)sc1-c1nnc(C2CC2)o1`, the Potency is 15.8 µM (active).

In the case of `COc1ccc(-c2csc(-c3c(N)c(C(=O)c4ccc(OC)c(OC)c4)n4ccccc34)n2)cc1`, the “activation” value is -0.693%. On the same count and under the same terms, for `COC(=O)c1ccc2nc(-c3ccc(Cl)cc3)c(Cc3cccc(F)c3)n2c1` the value was 0.65%; for `COc1cccc(C(=O)c2sc3nc(-c4ccccc4)cc(C(F)(F)F)c3c2N)c1`, 22.5%; for `CC(C)(C)OC(=O)N1CCC(c2c(C(=O)N3CCc4ccccc4C3)cnn2-c2ccc(F)cc2)CC1`, 0.152%. The same measure, in the same setting: for `CCn1cc(C(=O)N2CCN(c3cc(Cl)ccc3C)CC2)c(=O)c2cc(S(=O)(=O)N3CCCC3)ccc21` the value was 0.498%.
